The list is not random: actives were taken first. Their share in the collection is about 9.3%.
FLuc modulator: qHTS profiling assay for firefly luciferase inhibitor/activator using purifed enzyme and Km concentrations of substrates (counterscreen for miR-21 project). Luciferin 4-monooxygenase (Photinus pyralis), P08659. purified FLuc, Km substrates, luminescence inhibition. Potency, µM (titrated, usually from 57.5 µM), without a hit: at the top dose activity change, negative = inhibition, hits mostly inhibitors. 6.9% of 360,000 active. AID 588342, 2011;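 also: plate controls were vehicle for no effect and reference inhibitor for full effect; nearly all actives have a fitted effect of over 55% in size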
Target sequence (P08659 whole entry, looked up): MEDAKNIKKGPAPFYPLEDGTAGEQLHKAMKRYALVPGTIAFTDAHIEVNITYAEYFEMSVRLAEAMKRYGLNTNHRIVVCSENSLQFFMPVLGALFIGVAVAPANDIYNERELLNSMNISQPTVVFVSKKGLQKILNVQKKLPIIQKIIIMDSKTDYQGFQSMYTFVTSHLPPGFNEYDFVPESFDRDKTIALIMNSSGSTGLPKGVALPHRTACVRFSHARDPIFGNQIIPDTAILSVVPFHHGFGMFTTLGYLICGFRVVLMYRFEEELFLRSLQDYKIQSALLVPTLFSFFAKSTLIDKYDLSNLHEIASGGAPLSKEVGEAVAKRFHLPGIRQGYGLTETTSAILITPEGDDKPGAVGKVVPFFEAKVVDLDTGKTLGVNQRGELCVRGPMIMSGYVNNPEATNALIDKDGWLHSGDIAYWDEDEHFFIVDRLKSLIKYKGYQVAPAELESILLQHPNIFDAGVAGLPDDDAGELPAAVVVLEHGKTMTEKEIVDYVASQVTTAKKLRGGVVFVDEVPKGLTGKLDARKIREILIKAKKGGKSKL
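Biochemical qHTS of compounds, final roughly 60 µM downward over six points, against 10 nM purified firefly luciferase using Km concentrations of substrates (10 uM D-luciferin, 10 uM ATP) in Tris acetate pH 7.5 buffer; luminescence output.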
Rab9 prom act: qHTS Assay for Rab9 Promoter Activators; AID 485297, 2010; Huh7 Rab9 promoter-luciferase reporter, luminescence, 24 h; 2.8% of 320,000 active; Potency, µM (doses to about 9.22 µM), without a hit: top-dose activation, negative = inhibition, most hits filed as activators; also: % of control where 0% means no effect; nearly all actives have a fitted effect of over 60% in size
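Huh7 cells stably carrying a Rab9 promoter-luciferase reporter, 1500 cells per well in OP-MEM I with 10% FBS, treated with compound 24 hours at 37C. Luciferase activity read by luminescence after 10 minutes with Amplite reagent.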
NPC1 promoter act: qHTS Assay for NPC1 Promoter Activators; Huh7 NPC1 promoter luciferase reporter, 24 h; 2.4% of 320,000 active; Potency, µM (highest dose often 9.22 µM), for the others: at the top dose activation, usual class: activators; also: % of control where 0% means no effect; nearly all actives have a fitted effect of over 60% in size
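Quantitative HTS used a cell-based reporter: Huh7 cells stably bearing the NPC1 promoter upstream of luciferase were treated with compounds for 24 h, and promoter activation was read as luminescence.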
SMN2 splice up: qHTS Assay for Enhancers of SMN2 Splice Variant Expression. AID 1458, 2008. HEK293 SMN2-luciferase splicing reporter, luminescence, 30-36 h. 2.8% of 210,000 active. Potency, µM (titrated, usually from 46.1 µM), for inactives: at the top dose activity change, positive = activation, usual class: activators; also: % of control where 0% means no effect; nearly all actives have a fitted effect of over 55% in size
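qHTS luciferase splicing reporter: luminescence rises when SMN2 exon 7 is included in transfected HEK293 cells. Compound exposure lasted 30-36 h at 37C, with 4.5 mM final sodium butyrate as control, followed by a ONE-Glo read.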
ELG1 genotoxic: qHTS screen for small molecules that induce genotoxicity in human embryonic kidney (HEK293T) cells expressing luciferase-tagged ELG1; Potency, µM (series often up to 46 µM), without a hit: at the top dose activity change, positive = activation, usual class: activators; HEK293T ELG1-luciferase reporter, luminescence, 16 h; 1.3% of 330,000 active; also: % of control where 0% means no effect; nearly all actives have a fitted effect of over 60% in size
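Screening used a luciferase reporter fused to human ELG1 in HEK293T cells. Luminescence was read on a CCD plate imager after 16 hr exposure and 30 min ONE-Glo incubation.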
ELG1 repair inh: qHTS screen for small molecules that inhibit ELG1-dependent DNA repair in human embryonic kidney (HEK293T) cells expressing luciferase-tagged ELG1. HEK293T ELG1-luciferase reporter, luminescence, 16 h; DNA damage induced by 5-fluorouridine. 2.3% of 330,000 active. AID 504467, 2011. Potency, µM (titrated, usually from 46.1 µM), without a hit: top-dose activity change, negative = inhibition, hits mostly inhibitors; also: % is scaled to controls: 0 for no effect and ±100 for the full control effect; nearly all actives have a fitted effect of over 55% in size
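Quantitative HTS, concentration-response format. 2,000 cells/well co-treated with 5-fluorouridine and compound, 16 hr in 5% CO2 at 37 °C; ONE-Glo luminescence read after 30 min.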
* marks the source's active call; other numbers are inactive results; ? = inconclusive; / = no result given; [ ] = remark or other dose. Calls follow the shape of the dose curve; as a rule, active = well fitted curve in the direction sought with a large enough effect; inconclusive = small, poorly fitted or top-dose-only effect, or another doubt; inactive = no such curve, though single readings can be large; an effect the other way counts as inactive or inconclusive. Potency is read from the fitted curve at half-maximal effect.

SMILES	FLuc modulator	Rab9 prom act	NPC1 promoter act	SMN2 splice up	ELG1 genotoxic	ELG1 repair inh
Cc1csc2c(=O)sc(NC(=O)c3ccc(F)cc3Cl)nc12	-1.3%	-11.4%	-1.0%	/	-8.8%	-21.0%
O=C(Cc1ccc(F)cc1)Nc1ccccc1N1CCCC1	3.9%	1.1%	-5.0%	/	5.9%	0.8%
C(=N\Nc1ncnc2ccccc12)/c1ccccc1	3.01µM*	2.82µM*	29.3%	15.8µM*	?	?
Cc1ccc(Nc2nc(-c3ccccc3)cs2)nc1	0.379µM*	0.562µM*	0.447µM*	/	0.326µM*	?
Cc1nc(C)c(CCNC(=O)c2ccccc2)s1	-9.3%	0.1%	-4.8%	14.9%	0.5%	16.5%
CC(=O)c1sc(NC(=O)c2cc(=O)c3ccccc3o2)nc1C	7.57µM*	3.16µM*	2.51µM*	11.2µM*	?	?
COc1cccc(/C=N/NC(=O)CNC(=O)CCc2ccccc2)c1O	9.53µM*	-13.2%	-7.7%	/	?	?
COc1ccccc1NC(=O)Nc1nc(CC(=O)NC2CCCC2)cs1	?	-2.7%	-0.9%	/	-0.3%	8.7%
O=C(N/N=C/c1cccc2ccccc12)c1n[nH]c2c1CCCC2	-15.7%	-3.0%	-22.5%	10.0%	18.0%	10.9%
CN(C)c1cccc(C(=O)OCC(=O)N(C)c2ccccc2)c1	-2.0%	-1.4%	1.4%	/	0.3%	-13.1%
Cc1cc(Cl)ccc1OCC(=O)NCc1ccncc1	-7.8%	-4.2%	-3.6%	-30.9%	0.8%	?
Cc1ccc(-c2csc(NC(=O)c3ccccc3Cl)c2C(=O)O)cc1	26.9µM*	4.5%	-4.8%	/	0.6%	?
COc1ccc(CCNc2ncnc3c2oc2ccccc23)cc1OC	-10.9%	-44.3%	-33.4%	-67.5%	-19.5%	16.4µM*
Cc1ccc2nc(-c3ccncc3)cc(C(=O)NCc3ccccc3F)c2c1	?	8.9%	4.3%	/	-9.9%	-2.0%
COC(c1ccccc1)c1nnc(CCC(=O)N(C)Cc2cccc(-n3cccn3)c2)o1 (configuration not stated)	15.1µM*	?	4.4%	/	?	?
Cc1ccc(SCCSc2nc(N)cc(=O)[nH]2)cc1	?	13.4%	6.1%	/	6.1%	21.3%
Cc1ccc(-c2nn(-c3ccccc3)cc2/C=N/n2c(-c3ccncc3)n[nH]c2=S)cc1	-1.3%	-4.4%	-9.5%	/	17.7%	?
O=C(COc1cccc(NC(=O)c2cccc([N+](=O)[O-])c2)c1)c1ccc(Br)cc1	?	0.6%	-0.8%	-20.2%	-8.6%	9.2µM*
CCn1c(C(=O)NCCCN2CCc3ccccc3C2)cc2sccc21	-1.5%	-6.2%	2.2%	-1.7%	-2.5%	-2.2%
C/C(=N\NC(=O)CN(c1ccccc1)S(=O)(=O)c1ccccc1[N+](=O)[O-])C(C)(C)C	-1.7%	0.5%	1.1%	-3.3%	-1.7%	-0.9%
Cn1c(=O)n(CC(=O)O)c(=O)c2c1nc1n2CCCN1CCc1ccccc1	0.0%	-3.6%	1.0%	/	-18.5%	0.6%
CS(=O)(=O)Nc1cccc(C2=NN(C(=O)c3ccco3)C(c3cccs3)C2)c1 (configuration not stated)	-7.2%	1.8%	1.6%	/	-8.8%	6.51µM*
O=C1OC(Nc2ccc3c(c2)OCO3)c2ccccc21 (configuration not stated)	2.3%	-7.6%	-6.1%	-32.7%	27.6%	?
O=C(O)C1Cn2c(nc3c(c2=O)C2(CCCC2)Cc2ccccc2-3)S1 (configuration not stated)	?	-8.3%	-2.6%	3.6%	2.8%	1.3%
Cc1nc2sc(-c3ccccc3)cc2c(=O)n1-n1cccc1	7.57µM*	1.58µM*	1.26µM*	/	?	?
SMILES	FLuc modulator	Rab9 prom act	NPC1 promoter act	SMN2 splice up	ELG1 genotoxic	ELG1 repair inh
Cc1ccc(C)c(OCc2nc(-c3cccnc3)no2)c1	?	5.9%	1.8%	/	10.4%	?
O=C(N/N=C/c1ccc(OC(=O)c2cccs2)cc1)c1ccccn1	1.51µM*	3.16µM*	2.51µM*	/	7.3µM*	?
N/C(=N\OC(=O)c1cc(Br)ccc1Cl)c1ccccn1	3.79µM*	?	?	11.2µM*	?	?
O=C(Nc1ccccc1)C1=C[C@H](c2ccc3c(c2)OCO3)C[C@H](OCCCCO)O1	15.1µM*	29.9%	11.4%	/	16.9%	10.9%
COc1cc(-c2cc(C(=O)Nc3nc4ccccc4s3)c3ccccc3n2)cc(OC)c1OC	15.1µM*	-2.4%	11.7%	-20.1%	-6.5%	5.17µM*
COc1ccc(OCC(=O)Nc2ccncc2)cc1	?	-5.9%	2.6%	/	-1.0%	3.6%
COCCCn1c(C(=O)N2CC(C)OC(C)C2)cc2c(=O)n3cccc(C)c3nc21 (configuration not stated)	3.3%	0.3%	0.4%	/	1.3%	1.0%
C(=N\Nc1nc(Nc2ccccc2)nc(N2CCCCC2)n1)/c1ccco1	6.01µM*	25.7%	4.7%	/	-11.0%	?
O=C(Nc1ccc(N2CCCCC2)cc1)C(Cl)c1ccccc1 (configuration not stated)	3.01µM*	-0.3%	?	16.3%	10.3µM*	?
O=C(Cc1ccccc1)O/N=C1\CCCc2ccccc21	15.1µM*	0.4%	-2.6%	15.9%	1.8%	-4.9%
N#Cc1cnn(Cc2ccc(Cl)cc2)c1N	5.3%	-7.9%	-2.5%	-3.6%	-1.5%	20.1%
COc1cccc(C2=CC(=O)C[C@H](c3ccc(Cl)cc3)C2)c1OC	0.5%	-3.0%	-0.6%	/	0.0%	20.6µM*
O=C(O)c1cc(/C=C/C(=O)c2cc(F)ccc2O)c2c(c1)COCO2	30.1µM*	-1.8%	0.8%	/	11.6%	?
Cc1ccc(C(=O)Nc2ccc(C)c(S(=O)(=O)Nc3ccccc3Cl)c2)s1	?	-3.4%	2.6%	-52.4%	-2.6%	20.6µM*
Cc1ccn2cc(-c3ccc4c(c3)NC(=O)CO4)nc2c1	2.39µM*	0.562µM*	1.26µM*	5.62µM*	?	?
CC(/C=C1\SC(=S)N(CCCC(=O)Nc2ccc(C(=O)O)cc2)C1=O)=C\c1ccccc1	13.5µM*	27.8%	16.7%	-3.9%	15.7%	?
O=C(N/N=C/c1ccc(Cl)cc1)c1ccc2c(c1)OCO2	3.38µM*	25.8%	7.8%	/	?	?
COc1ccc(/C=C2\Oc3cc(OCC(=O)N4CCC(C(=O)O)CC4)ccc3C2=O)c(OC)c1OC	?	-5.7%	-1.2%	/	6.1%	23.7%
